Measurements from ChEMBL document CHEMBL4808148, “HDAC6 screening dataset using tau-based substrate in an enzymatic assay yields selective inhibitors and activators” (2021).
Several values for one entry are separate records, joined by “and”; a condition that tells them apart may be missing. Equal values may be shown once. In all, about 5,600 compounds went through this assay and about 390 (7%) showed an effect of 50% or more. The sample holds strong results, similar compounds and a random draw of the others, so the mix is not that of the screen.

How the values were obtained:
[1] = biological target: T1, Protein deacetylase HDAC6 (Homo sapiens) (UniProt Q9UBN7); settings: at 10 µM
T1 sequence (whole entry): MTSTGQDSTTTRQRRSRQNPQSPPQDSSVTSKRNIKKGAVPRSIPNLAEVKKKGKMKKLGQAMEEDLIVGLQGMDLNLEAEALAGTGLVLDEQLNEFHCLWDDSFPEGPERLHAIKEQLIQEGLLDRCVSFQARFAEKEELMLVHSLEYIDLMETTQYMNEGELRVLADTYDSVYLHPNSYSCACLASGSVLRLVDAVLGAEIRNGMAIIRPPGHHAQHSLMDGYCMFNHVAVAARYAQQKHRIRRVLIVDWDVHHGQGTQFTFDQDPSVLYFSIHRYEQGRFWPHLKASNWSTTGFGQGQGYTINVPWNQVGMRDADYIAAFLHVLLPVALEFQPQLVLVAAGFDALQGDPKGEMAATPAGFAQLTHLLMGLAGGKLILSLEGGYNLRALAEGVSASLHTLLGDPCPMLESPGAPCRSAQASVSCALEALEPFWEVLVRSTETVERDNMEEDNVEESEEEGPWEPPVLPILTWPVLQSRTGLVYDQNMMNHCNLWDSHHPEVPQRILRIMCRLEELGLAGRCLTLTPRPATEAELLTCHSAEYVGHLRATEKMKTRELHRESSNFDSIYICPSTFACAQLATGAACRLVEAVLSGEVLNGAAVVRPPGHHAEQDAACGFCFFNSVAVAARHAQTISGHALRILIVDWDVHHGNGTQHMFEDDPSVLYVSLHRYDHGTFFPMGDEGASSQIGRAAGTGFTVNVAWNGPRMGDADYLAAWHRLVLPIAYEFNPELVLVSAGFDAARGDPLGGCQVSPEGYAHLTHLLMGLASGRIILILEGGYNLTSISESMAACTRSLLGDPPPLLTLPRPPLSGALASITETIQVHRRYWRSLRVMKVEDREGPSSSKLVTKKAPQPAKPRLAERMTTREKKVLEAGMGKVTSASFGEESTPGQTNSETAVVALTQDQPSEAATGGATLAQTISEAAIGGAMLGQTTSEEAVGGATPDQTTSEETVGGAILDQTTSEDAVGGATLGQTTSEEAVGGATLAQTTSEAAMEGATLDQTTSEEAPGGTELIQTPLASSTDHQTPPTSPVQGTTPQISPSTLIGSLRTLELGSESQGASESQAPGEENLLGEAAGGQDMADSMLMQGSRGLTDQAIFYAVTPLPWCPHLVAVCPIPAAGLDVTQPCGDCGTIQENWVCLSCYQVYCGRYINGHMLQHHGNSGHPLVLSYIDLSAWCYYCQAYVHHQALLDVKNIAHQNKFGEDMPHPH

[2] = biological target: Protein deacetylase HDAC6 (Homo sapiens) (UniProt Q9UBN7); settings: at 10 µM; remark: listed apart in the source

## O=C(O)c1cccc(-c2noc(-c3ccccc3F)n2)c1
[1]
  inhibition: 105%

## Cc1cccc(C#Cc2ccccc2)n1
[1]
  inhibition: 101%

## CC(C)c1c(NC(=O)Nc2ccc(Cl)cc2)c(=O)n(-c2ccccc2)n1C
[1]
  inhibition: -4.84%

## C1CCN2C[C@H]3C[C@H](CN4CCCC[C@@H]34)[C@H]2C1
[1]
  inhibition: 30.9%

## CN(C)CCN1C(=O)c2cccc3cc(N)cc(c23)C1=O
[1]
  inhibition: 24.8%

## O=C1c2c(O)cc(O)cc2O[C@H](c2cc(O)c(O)c(O)c2)[C@H]1O
[1]
  inhibition: -0.55%

## CCOC(=O)c1ccc(N2NC(=O)/C(=C/c3ccc([N+](=O)[O-])o3)C2=O)cc1
[1]
  inhibition: 66.9%

## Cc1ccc([N+](=O)[O-])cc1S(=O)(=O)N(C)C
[1]
  inhibition: 6.18%

## Sodium stibogluconate, CHEMBL2079699
[2]
  inhibition: 0.83%

## O=C(CN1CCNCC1)NC1CCCCC1
[1]
  inhibition: 18.3%

## O=C(Nc1ccc([N+](=O)[O-])cc1O)Nc1ccccc1Br
[1]
  inhibition: 101%

## CCOc1cccc(NC(=O)c2ccc(N3CCCC3)c(C(F)(F)F)c2)c1
[1]
  inhibition: 69.4%

## CCc1cccc(CC)c1NC(=O)c1nn(C)c2c1CCc1cnc(Nc3ccc(C(=O)NC4CCN(C)CC4)cc3OC(F)(F)F)nc1-2
[1]
  inhibition: -2.89%

## CCCC(=O)O[C@]1(C(=O)CO)CCC2[C@@H]3CCC4=CC(=O)CC[C@]4(C)C3[C@@H](O)C[C@@]21C (some centres undefined)
[1]
  inhibition: 13.5%

## CC1OC1P(=O)(O)O (centres undefined)
[1]
  inhibition: -9.26%

## O=C(O)CCNc1cc(N2CCc3ccccc3CC2)nc(-c2cccnc2)n1
[1]
  inhibition: -1.98%

## C[C@@H]1CN(Cc2ncccn2)C[C@H]1c1nc2c(cnn2C2CCOCC2)c(=O)[nH]1
[1]
  inhibition: -2.24%

## Cc1cc(Cl)ccc1OCCCC(=O)NO
[1]
  inhibition: 98.5%

## CCCCCCCCCCCCCCCC[N+](C)(C)Cc1ccccc1
[1]
  inhibition: 36.2%

## COc1cc(C(=O)NC2CCN(C)CC2)c(F)cc1Nc1ncc2c(n1)N(C1CCCC1)CC(F)(F)C(=O)N2C
[1]
  inhibition: 2.87%

## COc1ccc(-c2cc(=O)c3c(O)c(OC)c(O)cc3o2)cc1OC
[1]
  inhibition: 85.7%

## O=C1C=CC(=O)C2=C1C1c3ccccc3C2c2ccccc21
[1]
  inhibition: -5.86%

## OCc1ccccc1O[C@@H]1O[C@H](CO)[C@@H](O)[C@H](O)[C@H]1O
[1]
  inhibition: -9.23%

## CCOC(=O)COc1ccc2c(c1)C[C@@H](NC[C@H](O)c1cccc(Cl)c1)CC2
[1]
  inhibition: 16.8%

## CC#CCOC(=O)c1c(C)nc2sc3c(c2c1N)CCC(O)C3 (centres undefined)
[1]
  inhibition: 72.4%

## O=C(Nc1ccccc1)Nc1ccc(-c2ccc(C(=O)[C@@H]3CCC[C@H]3C(=O)O)cc2)cc1
[1]
  inhibition: 4.7% and 12.5%

## S=C(NCCc1ccccn1)Nc1ccc(Br)cn1
[1]
  inhibition: 8.48%

## COc1cc(C[C@H]2c3cc(OC)c(OC)cc3CCN2C)c(Oc2cc3c(cc2OC)-c2c(OC)c(OC)cc4c2[C@H](C3)N(C)CC4)cc1OC
[1]
  inhibition: 33.6%

## CC(CN(C)C)CN1c2ccccc2Sc2ccccc21 (centres undefined)
[1]
  inhibition: 30.9%

## Oc1ccc(C(O)CNCCCCCCNCC(O)c2ccc(O)c(O)c2)cc1O (centres undefined)
[1]
  inhibition: -3.51%

## O=C(COc1ccc(C(=O)c2ccccc2)cc1)NC1CCN(Cc2ccccc2)CC1
[1]
  inhibition: -4.58%

## CC(C)[C@@H]1CC[C@@H](C)C[C@H]1O
[1]
  inhibition: 2.89%

## CCc1nc2ccc(Cl)cn2c1C(=O)NCc1ccc(N2CCC(c3ccc(OC(F)(F)F)cc3)CC2)cc1
[1]
  inhibition: 6.99%

## NKP-1339, CHEMBL5308480
[2]
  inhibition: 34.9%

## Mangafodipir (trisodium), CHEMBL5308448
[2]
  inhibition: 18%

## hemin, CHEMBL5308479
[2]
  inhibition: 56.4%

## N#Cc1cccc(-c2nc(-c3cccnc3)no2)c1
[1]
  inhibition: 19.8%

## Clc1cccc2c1CN(C1=NCCN1)C2
[1]
  inhibition: -3.56%

## Cc1ncc(-c2csc(N=C(N)N)n2)[nH]1
[1]
  inhibition: 3.96%

## Cc1ccc(NC2=CC(=O)c3sc(C)nc3C2=O)cc1
[1]
  inhibition: 53.2%

## O=[N+]([O-])c1c(Nc2cc(F)cc(Cl)c2)ccc2nonc12
[1]
  inhibition: 22.6%

## CC/C(=C(\c1ccc(O)cc1)c1ccc(OCCNC)cc1)c1ccccc1
[1]
  inhibition: -4.99%

## Oc1cc(O)c2cc(O)c(-c3cc(O)c(O)c(O)c3)[o+]c2c1
[1]
  inhibition: 38.4%

## COc1ccc2c(C(=S)N(C)CC(=O)O)cccc2c1C(F)(F)F
[1]
  inhibition: 8.32%

## Cc1c(CC(C)(C)C(=O)O)n(Cc2ccc(Cl)cc2)c2ccc(F)cc12
[1]
  inhibition: 3.54%

## COc1cccc(CCc2ccccc2OCC[C@@H]2C[C@@H](O)CN2C)c1
[1]
  inhibition: 12.1%

## CSc1ccc(C(=O)/C=C/c2cc(C)c(OC(C)(C)C(=O)O)c(C)c2)cc1
[1]
  inhibition: -7.51%

## C[C@H](NCc1ccc(OCc2ccccc2F)cc1)C(N)=O
[1]
  inhibition: 69.4%

## C/C=C(/C(=C/C)c1ccc(O)cc1)c1ccc(O)cc1
[1]
  inhibition: 0.77%

## O=C1OC(OC(=O)c2cccnc2Nc2cccc(C(F)(F)F)c2)c2ccccc21 (centres undefined)
[1]
  inhibition: 4.26%

## CN[C@H](C(=O)N[C@H](C(=O)N(C)[C@H](/C=C(\C)C(=O)O)C(C)C)C(C)(C)C)C(C)(C)c1ccccc1
[1]
  inhibition: -3.5%

## O=c1oc2ccccc2c(O)c1Cc1c(O)c2ccccc2oc1=O
[1]
  inhibition: -8.39%

## CCOC(=O)C1CSC(Cc2ccc(OCc3ccc([N+](=O)[O-])cc3)cc2)N1 (centres undefined)
[1]
  inhibition: 13.2%

## CCCc1nc2c(C)cc(-c3nc4ccccc4n3C)cc2n1Cc1ccc(-c2ccccc2C(=O)O)cc1
[1]
  inhibition: 65%
